Data from PubChem BioAssay.
Inconclusive results are not listed. Activity calls are given as the source filed them.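 Rule for the calls, unless noted: active = efflux inhibition above 0.42, the validation set average plus 4 SD; inconclusive = no clear call, values can overlap the other calls; inactive = the rest.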

Columns and labels:
[1] = rapamycin-like changes in RPL19A-GFP expression – cell-based, S. cerevisiae, multiplex flow cytometry, primary screen (AID 1862; in the data active = percent of DMSO control GFP below about 86%;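 note: lower values mimic rapamycin by blocking the RPL19A rise seen in DMSO cells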); conditions: S. cerevisiae RPL19A-GFP strain, flow cytometry fluorescence, 3 h; at 10 µM; stronger effect = lower value
[2] = TOR pathway GLN3 branch reporter MEP2-GFP changes – S. cerevisiae, multiplex flow cytometry, primary screen (AID 1867;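 active = GFP response, as percent of the DMSO control, above the screen-wide mean plus 3 SD, about 139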;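 note: median GFP channel fluorescence of barcode-gated MEP2-GFP cells measured by flow cytometry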); conditions: S. cerevisiae MEP2-GFP strain, 3 h, at 10 µM, stronger effect = higher value, 100% means same as DMSO wells
[3] = TOR pathway RTG branch CIT2 reporter changes – S. cerevisiae, GFP fusion, multiplex flow cytometry, primary screen (AID 1870;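 active = percent response above a set limit, the screen-wide mean plus 3 SD, cut at about 130% in these data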;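 note: barcoded CIT2-GFP strain pooled with four other GFP strains with rapamycin as positive control; median GFP fluorescence per well over plate mean of DMSO wells so 100% = DMSO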); conditions: S. cerevisiae CIT2-GFP expression, 3 h, at 10 µM, stronger effect = higher value
[4] = TOR pathway LAP4-GFP level changes – S. cerevisiae, multiplex flow cytometry, primary screen (AID 1873;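 active = GFP signal, as percent of the solvent control, above the screen mean plus 3 SD, about 149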); conditions: S. cerevisiae LAP4-GFP expression, 3 h, at 10 µM, stronger effect = higher value
[5] = yeast AGP1-GFP level changes, GLN3 branch – cell-based, multiplex flow cytometry, S. cerevisiae, primary screen (AID 1887;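 active = GFP signal above the screen-wide mean plus 3 SD, that is over about 124.5% of the solvent control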;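 note: AGP1-GFP fusion strain of S. cerevisiae within a five-strain barcoded multiplex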); conditions: 3 h, at 10 µM, stronger effect = higher value
[6] = reduced mouse 2C T cell binding to pMHC/ICAM-1 vesicles – MLPCN validation set, flow cytometry, LFA-1/ICAM-1 modulator project, pilot screen (AID 2523;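 active = response below a set limit, under 55% cells CD8-positive and vesicle-bound, and CD8 cells' 90th-percentile brightness under 279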;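 for vesicle binding response: mean PE anti-B7-1 fluorescence of CD8+ cells relative to row control; 100% = QL9-loaded vesicles with DMSO vehicle in the same plate row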); conditions: 2C mouse CD8+ T cells, at 7 µM, stronger effect = lower value; double positive events: measured here: CD8+/vesicle+ event percentage
[7] = molecular target: Integrin beta-1 (Homo sapiens) + Integrin alpha-4 (Homo sapiens) (UniProt P13612+P05556); test: alpha4beta1 integrin LIBS antibody binding reduction – U937 cells, HUTS-21 mAb, flow cytometry, validation set, VLA-4 allosteric modulator project, pilot screen (AID 2674;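 active = inhibition above 50%, about 3 SD of the validation set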;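 note: antibody binding induced by the VLA-4 ligand LDV present at three times its Kd; 0% = LDV ligand with antibody and no compound and 100% = antibody without LDV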); conditions: HUTS-21 LIBS mAb binding, at 6.7 µM, stronger effect = higher value, binding induced by LDV ligand
[8] = calorie-restriction mimetic ROS inhibitors, yeast – validation compound set, pilot screen (AID 2706;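 active = superoxide response below 65% of plate, a cut near 3 SD across the whole screen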;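 note: yeast exposed to compound for one week at 30 degrees C before staining; 100% = mean of all compound wells on the same plate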); conditions: S. cerevisiae aging, superoxide DHE fluorescence; at 10 µM; stronger effect = lower value
[9] = molecular target: Beta-adrenergic receptor kinase 1 (Homo sapiens) (UniProt P25098); test: GRK2 binders displacing RNA aptamer, biochemical, validation, human GRK2, bead flow cytometry (AID 488806;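 active = aptamer binding inhibition above 30%, about 3 SD of noise from non-fluorescent compounds; inactive = inhibition at or below 30%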); conditions: bead-bound GRK2, FAM-aptamer displacement, at 10 µM, stronger effect = higher value
[10] = molecular target: Beta-2 adrenergic receptor (Homo sapiens) (UniProt P07550); test: agonist-induced loss of surface beta2AR – cell-based, FAP fluorogen, flow cytometry, validation set, pilot screen (AID 504459;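 active = percent response above 42, roughly 3 SD of non-fluorescent test compounds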;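 note: agonist-driven loss of surface beta2AR via internalization measured by FAP dye flow cytometry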); conditions: Am2.2-beta2AR cells, at 10 µM, stronger effect = higher value
[11] = molecular target: AP-2 complex subunit beta (Homo sapiens) (UniProt P63010); test: beta-arrestin/AP2 interaction blockers – biochemical, validation set, GST-AP2 beads, flow cytometry, pilot screen (AID 504541;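 active = inhibition above 54%, about 3 SD of non-fluorescent compounds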;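 note: AP2 carries R879A mutation and is captured from E. coli lysate; bead-bound FITC arrestin peptide fluorescence measuring arrestin peptide binding to AP2; 0% = DMSO wells and 100% = excess unlabeled arrestin peptide control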); conditions: FITC arrestin peptide, at 10 µM, stronger effect = higher value, AP2 beta2 appendage fragment, R879A mutant
[12] = cytosolic pH regulators acting via V-ATPase – S. cerevisiae, pHLuorin, HTS validation (AID 504600; in the data active = response above about 15%;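 note: plate controls were DMSO for no effect and reference compound for full effect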); conditions: V-ATPase proton transport, at 10 µM, stronger effect = higher value
[13] = test system: anti-desmoglein-3 scFv antibody binding to human DSG3; test: blockers of pathogenic pemphigus antibody–desmoglein-3 binding – biochemical, validation compound set, bead-based, flow cytometry, pilot screen (AID 588368;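 active = binding below the plate cutoff, the plate median minus 3 SD, with a reading above zero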;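 note: signal is the median channel fluorescence of bead-bound GFP antibody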); conditions: Protein G beads, DSG3-Fc, scFv-GFP binding, at 10 µM, stronger effect = lower value
[14] = Nile Red efflux blockade in pump-expressing yeast – validation compound set, multiplex, phenotypic, pilot screen (AID 588506);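 note: Nile Red retained in cells so higher fluorescence means more efflux inhibition; 0 = negative control wells and 1 = enniatin B 25 µM full block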; conditions: S. cerevisiae pump-expressing triplex, Nile Red efflux flow cytometry; at 10 µM; stronger effect = higher value; the pumps come from Candida albicans
[15] = molecular target: ATP-binding cassette sub-family B member 6 (Homo sapiens) (UniProt Q9NP58); test: blockers of ABCB6-driven porphyrin uptake – K562-ABCB6 cells, flow cytometry, validation set, pilot screen (AID 588550;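 active = inhibition above the screen-wide mean plus 3 SD, about 51%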;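 note: 0% = DMSO wells and 100% = benzethonium chloride 70 µM positive control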); conditions: K562-ABCB6 porphyrin accumulation, 1 h, at 10 µM, stronger effect = higher value
[16] = AML differentiation inducers, ER-HoxA9 marrow cells – cell-based, GFP/MAC1 double positive, flow cytometry, validation set, primary screen (AID 588685;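 active = differentiation response of at least 50%, scaled between solvent and reference control, from cells with both markers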;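 note: compound exposure lasts four days before antibody staining and flow analysis; 0% = DMSO wells and 100% = 5 µM fulvestrant positive control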); conditions: stronger effect = higher value, normalized: vehicle 0, fulvestrant 100

Sequence of Beta-2 adrenergic receptor (Homo sapiens) (P07550 whole entry, looked up): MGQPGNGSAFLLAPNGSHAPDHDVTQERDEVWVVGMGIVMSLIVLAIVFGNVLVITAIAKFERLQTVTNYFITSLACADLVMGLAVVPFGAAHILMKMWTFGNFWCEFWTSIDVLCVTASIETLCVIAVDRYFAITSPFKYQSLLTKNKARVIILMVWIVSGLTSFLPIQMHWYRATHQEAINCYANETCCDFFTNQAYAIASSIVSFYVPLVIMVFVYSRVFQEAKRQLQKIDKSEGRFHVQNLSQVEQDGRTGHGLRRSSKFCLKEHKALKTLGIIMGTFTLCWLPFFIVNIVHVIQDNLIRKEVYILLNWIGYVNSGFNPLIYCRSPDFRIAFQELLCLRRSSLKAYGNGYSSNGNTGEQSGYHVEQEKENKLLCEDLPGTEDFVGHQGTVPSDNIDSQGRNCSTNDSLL
Sequence of Beta-adrenergic receptor kinase 1 (Homo sapiens) (P25098 whole entry, looked up): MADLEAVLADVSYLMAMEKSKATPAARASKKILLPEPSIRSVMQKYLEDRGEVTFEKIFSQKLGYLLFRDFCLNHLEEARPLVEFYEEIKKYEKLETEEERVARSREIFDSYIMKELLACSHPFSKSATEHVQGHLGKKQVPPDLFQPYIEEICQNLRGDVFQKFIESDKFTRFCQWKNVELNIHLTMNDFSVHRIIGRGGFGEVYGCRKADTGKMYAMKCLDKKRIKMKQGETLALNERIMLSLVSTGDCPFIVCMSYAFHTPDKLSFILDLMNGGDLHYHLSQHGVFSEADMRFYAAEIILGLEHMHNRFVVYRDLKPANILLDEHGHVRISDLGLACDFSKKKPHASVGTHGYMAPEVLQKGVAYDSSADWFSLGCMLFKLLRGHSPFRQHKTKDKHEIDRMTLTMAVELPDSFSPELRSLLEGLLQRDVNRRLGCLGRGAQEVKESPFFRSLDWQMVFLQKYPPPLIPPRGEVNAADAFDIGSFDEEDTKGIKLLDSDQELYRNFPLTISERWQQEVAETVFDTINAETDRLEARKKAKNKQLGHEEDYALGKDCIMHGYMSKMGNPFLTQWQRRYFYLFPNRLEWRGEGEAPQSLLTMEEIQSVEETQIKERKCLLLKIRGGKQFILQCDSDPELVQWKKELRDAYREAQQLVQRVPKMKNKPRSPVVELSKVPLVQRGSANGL
Sequence of AP-2 complex subunit beta (Homo sapiens) (P63010 whole entry, looked up, the tested form may be a part, one chain of several): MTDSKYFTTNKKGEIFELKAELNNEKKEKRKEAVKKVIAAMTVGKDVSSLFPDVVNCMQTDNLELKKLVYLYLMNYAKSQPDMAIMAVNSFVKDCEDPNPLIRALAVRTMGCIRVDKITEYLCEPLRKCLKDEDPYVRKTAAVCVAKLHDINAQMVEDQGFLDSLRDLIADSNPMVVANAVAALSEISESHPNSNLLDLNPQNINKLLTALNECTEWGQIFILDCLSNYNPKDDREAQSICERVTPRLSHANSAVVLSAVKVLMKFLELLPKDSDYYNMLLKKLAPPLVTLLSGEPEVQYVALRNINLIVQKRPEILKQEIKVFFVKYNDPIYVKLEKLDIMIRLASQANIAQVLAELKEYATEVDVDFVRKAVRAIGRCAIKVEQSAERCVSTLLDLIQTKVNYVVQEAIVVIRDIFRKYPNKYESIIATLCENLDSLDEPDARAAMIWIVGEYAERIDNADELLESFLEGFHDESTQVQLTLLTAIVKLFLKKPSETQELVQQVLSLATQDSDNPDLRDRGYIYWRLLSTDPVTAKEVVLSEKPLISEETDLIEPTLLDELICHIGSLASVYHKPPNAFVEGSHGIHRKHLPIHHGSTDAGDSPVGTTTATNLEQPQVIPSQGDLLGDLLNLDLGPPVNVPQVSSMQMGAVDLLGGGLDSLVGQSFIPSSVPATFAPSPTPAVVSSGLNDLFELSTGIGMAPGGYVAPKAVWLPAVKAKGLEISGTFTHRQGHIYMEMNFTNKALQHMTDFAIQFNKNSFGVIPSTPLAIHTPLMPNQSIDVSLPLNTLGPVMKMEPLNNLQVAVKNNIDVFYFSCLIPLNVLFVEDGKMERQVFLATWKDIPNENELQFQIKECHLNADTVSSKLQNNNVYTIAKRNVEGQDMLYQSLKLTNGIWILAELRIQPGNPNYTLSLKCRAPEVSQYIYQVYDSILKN
Sequence of Integrin beta-1 (Homo sapiens) + Integrin alpha-4 (Homo sapiens) (P05556 whole entry, looked up): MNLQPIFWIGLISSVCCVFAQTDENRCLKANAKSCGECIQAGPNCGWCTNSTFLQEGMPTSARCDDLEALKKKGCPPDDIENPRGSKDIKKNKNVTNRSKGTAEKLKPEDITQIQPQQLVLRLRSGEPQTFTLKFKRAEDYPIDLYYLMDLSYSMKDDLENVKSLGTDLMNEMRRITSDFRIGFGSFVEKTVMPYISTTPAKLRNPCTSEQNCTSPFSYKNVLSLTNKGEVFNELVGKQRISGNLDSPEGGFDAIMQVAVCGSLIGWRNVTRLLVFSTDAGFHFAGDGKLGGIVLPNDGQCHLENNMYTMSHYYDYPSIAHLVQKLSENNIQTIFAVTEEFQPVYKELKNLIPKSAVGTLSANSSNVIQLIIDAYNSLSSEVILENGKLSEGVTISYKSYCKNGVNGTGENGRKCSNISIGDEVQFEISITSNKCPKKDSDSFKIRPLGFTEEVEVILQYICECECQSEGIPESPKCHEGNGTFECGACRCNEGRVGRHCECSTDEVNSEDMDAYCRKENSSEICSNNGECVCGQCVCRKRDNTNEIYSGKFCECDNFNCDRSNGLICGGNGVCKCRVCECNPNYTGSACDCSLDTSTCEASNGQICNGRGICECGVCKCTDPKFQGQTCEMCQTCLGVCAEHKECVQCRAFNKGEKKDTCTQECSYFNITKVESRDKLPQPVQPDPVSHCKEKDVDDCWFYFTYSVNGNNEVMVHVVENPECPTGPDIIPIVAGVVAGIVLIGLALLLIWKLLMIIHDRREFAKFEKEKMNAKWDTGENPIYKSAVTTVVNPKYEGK
Sequence of Integrin beta-1 (Homo sapiens) + Integrin alpha-4 (Homo sapiens) (P13612 whole entry, looked up): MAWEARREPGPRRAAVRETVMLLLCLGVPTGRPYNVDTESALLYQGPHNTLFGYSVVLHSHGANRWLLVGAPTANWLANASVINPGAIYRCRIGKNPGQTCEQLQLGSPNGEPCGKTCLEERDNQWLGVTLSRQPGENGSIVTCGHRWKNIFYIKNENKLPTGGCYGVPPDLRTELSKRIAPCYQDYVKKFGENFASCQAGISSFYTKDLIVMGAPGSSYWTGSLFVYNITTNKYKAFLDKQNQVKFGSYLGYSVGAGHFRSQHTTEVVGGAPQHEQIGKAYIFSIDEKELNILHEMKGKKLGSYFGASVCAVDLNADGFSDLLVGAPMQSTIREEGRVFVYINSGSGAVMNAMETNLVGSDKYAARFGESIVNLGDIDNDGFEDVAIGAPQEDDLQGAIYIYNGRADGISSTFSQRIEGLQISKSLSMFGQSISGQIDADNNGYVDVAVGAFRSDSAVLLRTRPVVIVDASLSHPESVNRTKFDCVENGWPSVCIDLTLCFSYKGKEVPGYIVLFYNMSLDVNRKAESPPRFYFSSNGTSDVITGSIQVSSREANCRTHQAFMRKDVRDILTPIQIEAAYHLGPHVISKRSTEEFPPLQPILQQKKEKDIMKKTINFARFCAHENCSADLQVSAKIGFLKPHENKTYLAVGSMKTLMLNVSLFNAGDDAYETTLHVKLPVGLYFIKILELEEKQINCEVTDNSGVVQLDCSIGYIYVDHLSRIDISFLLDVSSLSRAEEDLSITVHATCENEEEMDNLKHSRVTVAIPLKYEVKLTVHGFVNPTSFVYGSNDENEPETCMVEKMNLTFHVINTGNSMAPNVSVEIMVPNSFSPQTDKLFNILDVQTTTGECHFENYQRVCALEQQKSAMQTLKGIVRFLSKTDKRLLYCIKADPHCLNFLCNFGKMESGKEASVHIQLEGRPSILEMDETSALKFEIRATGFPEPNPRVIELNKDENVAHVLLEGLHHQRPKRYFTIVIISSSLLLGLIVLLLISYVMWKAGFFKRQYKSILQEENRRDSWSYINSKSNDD
Sequence of ATP-binding cassette sub-family B member 6 (Homo sapiens) (Q9NP58 whole entry, looked up): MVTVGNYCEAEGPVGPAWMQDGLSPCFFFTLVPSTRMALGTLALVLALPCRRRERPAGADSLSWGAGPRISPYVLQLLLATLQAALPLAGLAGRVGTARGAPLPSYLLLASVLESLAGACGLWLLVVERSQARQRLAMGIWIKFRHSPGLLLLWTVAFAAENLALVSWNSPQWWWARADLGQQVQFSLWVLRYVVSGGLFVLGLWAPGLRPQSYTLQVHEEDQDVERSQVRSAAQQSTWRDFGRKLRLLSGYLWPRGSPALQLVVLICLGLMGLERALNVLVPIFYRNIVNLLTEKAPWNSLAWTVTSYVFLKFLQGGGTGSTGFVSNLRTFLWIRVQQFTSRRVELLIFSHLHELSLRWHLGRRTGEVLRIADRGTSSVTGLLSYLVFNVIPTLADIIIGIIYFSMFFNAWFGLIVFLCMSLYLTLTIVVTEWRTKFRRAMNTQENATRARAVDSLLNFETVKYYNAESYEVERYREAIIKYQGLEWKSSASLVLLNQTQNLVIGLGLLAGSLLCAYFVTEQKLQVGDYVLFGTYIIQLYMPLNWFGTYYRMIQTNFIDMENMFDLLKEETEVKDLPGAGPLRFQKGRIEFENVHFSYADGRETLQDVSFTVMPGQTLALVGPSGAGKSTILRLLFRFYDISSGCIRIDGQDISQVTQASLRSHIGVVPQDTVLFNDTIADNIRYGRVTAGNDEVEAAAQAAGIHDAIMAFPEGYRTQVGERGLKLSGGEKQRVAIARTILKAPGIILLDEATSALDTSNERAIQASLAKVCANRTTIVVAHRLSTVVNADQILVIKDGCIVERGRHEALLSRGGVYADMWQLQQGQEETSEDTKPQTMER

SMILES	percent of DMSO control GFP [1]	GFP response vs DMSO [2]	percent response of DMSO control [3]	GFP response vs DMSO [4]	GFP response, % of DMSO [5]	double positive events [6]	vesicle binding response [6]	inhibition [7]	superoxide response (% of plate) [8]	aptamer binding inhibition [9]	response [10]	inhibition [11]	response [12]	binding (% of control) [13]	efflux inhibition (fraction of control) [14]	inhibition [15]	differentiation response [16]
C/C=C/c1ccc(OCCCCN2CC(C)CC(C)C2)c(OC)c1 (stereo not given)	102% (inactive)	107% (inactive)	106% (inactive)	96.6% (inactive)	97.2% (inactive)	58.6%	52.4% (inactive)	8.88% (inactive)	104% (inactive)	-1% (inactive)	-1.02% (inactive)	39.6% (inactive)	-3.37% (inactive)	99.7% (inactive)	0.02 (inactive)	-10% (inactive)	-1.71% (inactive)
Cc1ccc2nc(C)c3c(c2c1)OC(C(C)(Cl)Br)C3 (stereo not given)	102% (inactive)	102% (inactive)	111% (inactive)	105% (inactive)	105% (inactive)	73%	278% (inactive)	6.4% (inactive)	94.8% (inactive)	5% (inactive)	23.5% (inactive)	-1.65% (inactive)	6.53% (inactive)	98.4% (inactive)	0.08 (inactive)	1% (inactive)	15.2% (inactive)
OCC1CCN(Cc2cn(Cc3ccccc3)nc2-c2cc3ccccc3o2)CC1	106% (inactive)	97.2% (inactive)	97.8% (inactive)	79.5% (inactive)	102% (inactive)	60.9%	203% (inactive)	18.2% (inactive)	99.1% (inactive)	-3% (inactive)	21% (inactive)	5.6% (inactive)	-6.29% (inactive)	98.5% (inactive)	0.52 (active)	20% (inactive)	10% (inactive)
COc1ccc2c(CC(=O)NCC3CCC(C(=O)O)CC3)cc(=O)oc2c1 (stereo not given)	101% (inactive)	103% (inactive)	105% (inactive)	101% (inactive)	107% (inactive)	59.6%	116% (inactive)	-9.13% (inactive)	111% (inactive)	-2% (inactive)	-4.55% (inactive)	-1.68% (inactive)	7.23% (inactive)	102% (inactive)	0.04 (inactive)	-1% (inactive)	4.2% (inactive)
COc1ccc(C2C3=C(CC(C)(C)CC3=O)N(C)C3=C2C(=O)CC(C)(C)C3)cc1	101% (inactive)	99.6% (inactive)	88% (inactive)	110% (inactive)	118% (inactive)	62.6%	173% (inactive)	4.84% (inactive)	104% (inactive)	5% (inactive)	-20.5% (inactive)	2.92% (inactive)	-12.8% (inactive)	100% (inactive)	-0.09 (inactive)	3% (inactive)	3.88% (inactive)
COC(=O)CCC(=O)CN	102% (inactive)	106% (inactive)	110% (inactive)	118% (inactive)	113% (inactive)	62.2%	148% (inactive)	-5.11% (inactive)	94% (inactive)	-3% (inactive)	1.35% (inactive)	7.22% (inactive)	-6.15% (inactive)	102% (inactive)	-0.11 (inactive)	5% (inactive)	7.13% (inactive)
CC1(C)CC(=O)c2c(nc3ccccc3c2N)C1	105% (inactive)	90.9% (inactive)	111% (inactive)	104% (inactive)	99.2% (inactive)	62.1%	259% (inactive)	-3.57% (inactive)	89.8% (inactive)	0% (inactive)	-12.4% (inactive)	-2.7% (inactive)	-3.81% (inactive)	102% (inactive)	-0.29 (inactive)	9% (inactive)	0.24% (inactive)
O=C(c1ccco1)N1CCCN(Cc2nc(-c3ccc4c(c3)OCO4)no2)CC1	104% (inactive)	103% (inactive)	106% (inactive)	98.6% (inactive)	102% (inactive)	62.2%	310% (inactive)	-0.45% (inactive)	102% (inactive)	2% (inactive)	-9.4% (inactive)	7.41% (inactive)	-0.63% (inactive)	94.7% (inactive)	0.02 (inactive)	10% (inactive)	-11.5% (inactive)
COc1ccccc1NC(=O)Cn1c(C)cc(=O)c2cccc(OC)c21	102% (inactive)	108% (inactive)	100% (inactive)	90.2% (inactive)	99.9% (inactive)	60.7%	79.1% (inactive)	-11.8% (inactive)	105% (inactive)	4% (inactive)	11.6% (inactive)	-11.8% (inactive)	0.11% (inactive)	103% (inactive)	0.58 (active)	6% (inactive)	-5.68% (inactive)
Cc1nnc(SCC2=C(C(=O)O)N3C(=O)[C@@H](NC(=O)Cn4cnnn4)[C@H]3SC2)s1	100% (inactive)	104% (inactive)	100% (inactive)	114% (inactive)	112% (inactive)	61.6%	282% (inactive)	15.9% (inactive)	98.1% (inactive)	-1% (inactive)	-26.4% (inactive)	6.15% (inactive)	-5.74% (inactive)	93.4% (inactive)	-0.13 (inactive)	1% (inactive)	-7.94% (inactive)
